Only some compounds are listed: those with a hit (about 4.9% of all), similar ones and a draw of the others.
Mdm2 MdmX PPI – human Mdm2/MdmX binding inhibition; AID 485346; 330,000 tested, 3% active; SaOS-2 split-luciferase Mdm2/MdmX complementation, luminescence; inhibition, % at 8 µM; O15151+Q00987;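 active = inhibition of at least 50% at 8 µM in the primary screen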
PP5 inh – inhibitors of human protein phosphatase 5 (PP5) | P53041 | purified PP5c, OMFP substrate fluorescence | inhibition, % at 6.7 µM | 320,000 tested, 0.18% active | AID 1987;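 active = inhibition above the campaign's mean inhibition across all tested compounds plus 3 SD, cut at about 9.5% in these data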
CSC inhib – cancer stem cell inhibition; inhibition, % at 7.5 µM; 300,000 tested, 1.1% active; cancer stem cell-like cells viability, luminescence; in the data active = inhibition above about 75%; inconclusive = no clear call, values can overlap the other calls; tested in HMLE shEcad cells
Beta cell apopt – blocks beta cell apoptosis | INS-1E cytokine-induced death, ATP luminescence, 48 h; percent of positive-control rescue, neutral wells zero | protection from apoptosis, % (concentration not given with the values) | 300,000 tested, 0.8% active | AID 435005;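 active = Every replicate reaches about 75%, or at least half do and their mean reaches it too, limit read from the data; inconclusive = At least half of replicates reach the limit but their mean does not; inactive = Under half of replicates reach the limit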;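 also: higher means more ATP so stronger rescue from cytokine killing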
PP1 inh – counter-screen for PP5 inhibitors: inhibitors of human PP1-alpha | P62136 | purified PP1alpha, OMFP fluorescence | inhibition, % at 6.7 µM | 320,000 tested, 0.9% active | AID 2235;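 active = inhibition above the mean inhibition of all tested compounds plus 3 SD, computed separately for each screening campaign, cut at about 15% in these data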
Calb FLC – C. albicans growth modulation with fluconazole; C. albicans CaCi-2 (fluconazole-resistant clinical isolate) + fluconazole, Alamar Blue growth, 48 h; AID 1979; 300,000 tested, 0.57% active; growth inhibition, % (concentration not given with the values);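 active = growth inhibition above about 58% in most replicates, limit read from the data, passing the limit was not always enough; inconclusive = exactly half the replicates above a set limit; inactive = most replicates below a set limit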;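 also: all wells also contain fluconazole at 8 µg/ml as a sub-toxic cotreatment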
Mdm2 MdmX conf – human Mdm2/MdmX binding inhibition, confirmed | shares compounds with Mdm2 MdmX PPI | luminescent assay | inhibition, % at 8 µM | 10,000 tested, 55% active | AID 489028; in the data active = inhibition above about 40%
FLuc counter – counter-screen for Mdm2/MdmX inhibitors: full-length luciferase | AID 504607 | SaOS-2 full-length luciferase counterscreen, luminescence | 6,200 tested, 77% active | inhibition, % at 8 µM | shares compounds with Mdm2 MdmX PPI;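 active = mean inhibition at 8 µM reaching about 37%, which flags the compound as non-specific, limit read from the data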;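 also: p53-null SaOS-2 cells with luciferase driven by a doxycycline-inducible promoter; compound on cells about two nights before reading with doxycycline added after day one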
Hits are given with their value; – = inactive; ? = inconclusive; · = no result given.

SMILES	Mdm2 MdmX PPI	PP5 inh	CSC inhib	Beta cell apopt	PP1 inh	Calb FLC	Mdm2 MdmX conf	FLuc counter
Oc1ccccc1C1OCC2(CO1)COC(c1ccccc1O)OC2 (stereo not drawn)	–	–	–	–	–	–	·	·
COc1ccccc1CNC(=O)C1CCN(S(=O)(=O)c2ccc3c(c2)C(C)(C)C(=O)N3C)CC1	–	–	–	–	–	–	·	·
Cc1cc(/C=C2\Sc3ccccc3N2C)cc(C)[n+]1CC1CCCO1 (stereo not drawn)	87	·	·	·	·	·	90	–
CN(C)c1ccc(N=Nc2nc3ccccc3n2C)cc1	60	–	–	–	–	–	49	46
COc1cccc(CSc2nc3ccccc3cc2C=O)c1	68	–	–	–	–	–	64	61
N=C1C(c2nc3ccccc3s2)=C(O)CN1NC(=O)c1c[nH]c2ccccc12	–	–	–	–	–	?	·	·
Cc1cccc(C)c1NC(=O)CSc1nc(C)c(CC(=O)c2ccc(Br)cc2)c(C)c1C#N	85	–	–	–	–	–	63	96
CCOc1ccc2[nH]c(C(=O)N/N=C/c3ccc(OC)cc3)cc2c1	53	·	–	–	·	–	56	96
Cc1nn(-c2nc3ccccc3s2)c(C)c1Oc1ccccc1O	77	–	?	–	–	–	66	87
COc1cc(OC)c(OC)cc1CNC(=O)c1ccc(S(=O)(=O)N2CCCCC2)cc1	–	–	·	–	–	·	·	·
COc1ccc(C2=CC3=C(Br)C(=O)C(C)(O)C(=O)C3=CO2)cc1 (stereo not drawn)	–	–	–	–	–	–	·	·
CCN1CCN(Cc2ccc(NC(=O)c3ccc(C)c(NC(=O)c4cccc(-c5cn[nH]c(=O)c5)c4)c3)cc2C(F)(F)F)CC1	84	–	–	–	–	–	46	–
C=CCn1c(O)c(N=NC(=S)Nc2cccc(OC)c2)c2ccccc21	58.3	–	–	–	–	–	40.0	48.2
O=C1CC(c2ccccc2Br)c2cc3c(cc2N1)CCC3 (stereo not drawn)	58	–	–	–	–	–	62	56
CC(=O)NC1C(=O)N(Cc2ccccc2)c2ccc(Br)cc21 (stereo not drawn)	75	–	–	–	–	–	42	49
O=C(Nc1ccc(N2CCCCCC2)cc1)c1ccccc1Cl	–	–	–	–	–	–	·	·
Cc1ccc(N2C(=O)c3cccc4c(N)ccc(c34)C2=O)c2cccnc12	62	–	–	–	–	–	61	80
Cc1c(CNC(=O)C2CCC(=O)N(CCc3ccccc3)C2)cnn1C (stereo not drawn)	–	–	–	–	–	–	·	·
CCN1C(=O)c2cccc3c(S(=O)(=O)NCc4ccccc4)ccc1c23	–	–	·	–	–	·	·	·
CCN1CCN(c2cc(C)c3cc(NC(=O)c4ccncc4)ccc3n2)CC1	–	–	–	·	–	–	·	·
O/N=C(/CCc1ccccc1)c1ccc2c(c1)OCCO2	–	–	–	–	–	–	·	·
COc1ccc(C2c3ccc4ccccc4c3Oc3ncn(CCN4CCOCC4)c(=N)c32)cc1 (stereo not drawn)	75	–	–	·	–	101	55	53
Oc1ccc(Br)cc1CNc1cccc2cccnc12	60	–	–	100	–	–	64	–
Cc1nc(SCC(=O)Nc2ccccc2C(F)(F)F)c(C#N)c(C)c1CC(=O)c1ccc(Br)cc1	53	–	–	–	–	–	–	·
Cc1cc(C(=O)CCl)c(C)n1CCc1ccccc1	74.5	–	–	–	–	–	43.0	71.4
SMILES	Mdm2 MdmX PPI	PP5 inh	CSC inhib	Beta cell apopt	PP1 inh	Calb FLC	Mdm2 MdmX conf	FLuc counter
COc1ccc(/C=C2/Sc3ccc(C(=O)NCCCN4CCOCC4)cc3NC2=O)cc1OC	76	–	–	·	–	–	–	·
Cc1nnnn1/C(=C\c1ccccc1)C(=O)OCC(=O)NC(C)(C)C	–	–	–	–	–	–	·	·
Cc1cc(N2C(=O)[C@@H]3[C@H](C2=O)[C@@H]2C[C@H]3C(Br)C2Br)no1 (stereo partly drawn)	–	–	–	–	–	–	·	·
O=C(NCc1ccccc1Br)c1cccc2c1C(=O)c1ccc(-c3ccc(OC(F)(F)F)cc3)cc1S2(=O)=O	–	·	·	–	·	·	·	·
COc1ccc(C(=O)Nn2c(SCC(=O)N3CCC(C)CC3)nc3ccccc3c2=O)cc1	59	–	–	–	–	?	48	142
CCCc1nc2ccccc2c(C(=O)OCC(=O)Nc2cccc(S(=O)(=O)N3CCOCC3)c2)c1CC	–	–	–	–	–	–	·	·
COc1cccc(C(=O)Nc2cccc(-c3nnc(-c4ccccc4)o3)c2)c1	–	–	–	–	–	–	·	·
O=[N+]([O-])c1ccc2nc(Cl)nc(-c3ccccc3)c2c1	96	·	–	–	·	–	66	54
COc1ccc(-c2n[nH]c(C)c2-c2cnn(-c3ccccc3)c2)c(O)c1C	–	–	–	–	–	–	·	·
Cc1cccc(NCc2ccc(O)c3ncccc23)c1C	74	–	–	–	–	104	73	42
Cc1nccc(-c2cccc(N/N=C(\C#N)C(=O)c3ccccc3)c2)n1	–	–	–	–	–	–	·	·
COc1ccc(N2CCOCC2)c(NC(=O)c2cccs2)c1	–	–	–	–	–	–	·	·
O=C(CCCc1ccccc1)c1ccc2c(c1)OCCO2	90	–	–	–	–	–	88	57
Oc1ccc(/C=N/Nc2ccccc2)cc1	–	–	–	–	–	–	·	·
COc1cccc(NC(=O)CSc2nc3ccccc3c(=O)n2CCCC(=O)NCC2CCCO2)c1 (stereo not drawn)	–	–	–	–	–	–	·	·
Cc1ccccc1/C=C/C(=O)c1ccc([N+](=O)[O-])o1	100	–	–	122	–	–	86	55
Cn1nnnc1Sc1ncnc2scc(-c3ccc(-c4ccccc4)cc3)c12	100	·	·	–	·	·	–	·
COc1ccc(C(C[N+](=O)[O-])c2c(-c3ccccc3)cc3ccccn23)c(OC)c1 (stereo not drawn)	53	–	–	–	17	–	–	71
COC(=O)CCC(=O)OC1(C)C(=O)C2=CN(CCCOC(C)C)C(c3ccc(OC)cc3)=CC2=C(Br)C1=O (stereo not drawn)	–	–	–	–	–	–	·	·
Cc1cc(Br)cc2c(C(=O)NCC3CCCO3)cc(-c3ccccc3)nc12 (stereo not drawn)	–	–	–	·	–	–	·	·

High-throughput results (PubChem)
